# Reference: PubChem BioAssay (NCI)
# The panel holds about 83,000 compounds, 20% with a hit somewhere; the sample as a whole holds those more often.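 The test compound was applied at a single concentration to cells in 96-well plates for 48 hours, and percent growth was recorded.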 Values without a mark were called inactive. The source made the active and inactive calls. Rule for the calls: active = growth percent below 10; inactive = the rest.
# What was measured:
# Experiment in all cases: NCI-60 one-dose screen, 48 h (100 = growth as untreated, 0 = no growth, -100 = all killed)
# Conditions in all cases: 10 µM unless noted
# SR leukemia = system: SR leukemia
# RPMI-8226 leukemia = system: RPMI-8226 leukemia
# OVCAR-5 ovarian = system: OVCAR-5 ovarian
# OVCAR-4 ovarian = system: OVCAR-4 ovarian
# SK-OV-3 ovarian = system: SK-OV-3 ovarian
# IGROV1 ovarian = system: IGROV1 ovarian
# OVCAR-3 ovarian = system: OVCAR-3 ovarian
# HS 578T breast = system: HS 578T breast
# NCI/ADR-RES ovarian = system: NCI/ADR-RES ovarian
# T-47D breast = system: T-47D breast
# BT-549 breast = system: BT-549 breast
# MDA-MB-435 melanoma = system: MDA-MB-435 melanoma
# SW-620 colon = system: SW-620 colon
# MCF7 breast = system: MCF7 breast
# HCT-116 colon = system: HCT-116 colon
# HCC-2998 colon = system: HCC-2998 colon
# KM12 colon = system: KM12 colon
# OVCAR-8 ovarian = system: OVCAR-8 ovarian
SMILES,growth (SR leukemia),growth (RPMI-8226 leukemia),growth (OVCAR-5 ovarian) [%],growth (OVCAR-4 ovarian) [%],growth (SK-OV-3 ovarian) [%],growth (IGROV1 ovarian),growth (OVCAR-3 ovarian),growth (HS 578T breast),growth (NCI/ADR-RES ovarian) [%],growth (T-47D breast),growth (BT-549 breast),growth (MDA-MB-435 melanoma),growth (SW-620 colon),growth (MCF7 breast),growth (HCT-116 colon),growth (HCC-2998 colon) [%],growth (KM12 colon) [%],growth (OVCAR-8 ovarian) [%]
CC(=O)N1N=C(c2ccc(Nc3nc(Nc4ccc(F)cc4)nc(Nc4ccc(Cl)cc4)n3)cc2)CC1c1ccc(Cl)cc1 (centres undefined),102%,82.7%,95.1,94.2,97.2,66.1%,123%,95.8%,91.1,68.1%,122%,115%,105%,91%,86.4%,96.8,108,–
CC(C)(C)NC(=O)C(OC(=O)c1cccc(Cl)c1)c1ccc(Cl)cc1 (centres undefined),103%,102%,94.5,105,93.1,104%,103%,110%,101,96.8%,82.9%,107%,103%,95.8%,74.7%,107,100,–
O=c1n(Cc2ccc3ccccc3c2)ccn1Cc1ccc2ccccc2c1,97%,104%,82.1,69.3,90.5,91.6%,100%,86.9%,86.8,55.5%,92.4%,107%,102%,97.6%,70.6%,103,96.4,–
Nc1ccc(Sc2ccc([N+](=O)[O-])c3nonc23)cc1,7.97% (active),79.9%,108,97.8,96.8,97%,78%,102%,98.8,54.5%,88.8%,99.2%,46%,73.2%,66.3%,108,96.2,–
CCc1ccc(Oc2c(-c3ccc(OCCc4cccc(C(F)(F)F)c4)cc3O)n[nH]c2C(F)(F)F)cc1,47.3%,3.94% (active),84.3,22,64.9,32.8%,0.567% (active),51.1%,42,6.59% (active),86.5%,27.1%,14.7%,27.8%,0% (active),89.4,46.4,–
CCc1ccc(Oc2c(-c3ccc(OCc4ccc(Cl)cc4)cc3O)n[nH]c2C(F)(F)F)cc1,12.7%,1.99% (active),85.9,16.5,27,22%,0.589% (active),27.9%,16.5,-2.85% (active),34.7%,7.72% (active),17.4%,4.9% (active),-5.05% (active),62.2,19.5,–
COc1ccc(C(Cc2ccccc2)NCCN2CCOCC2)cc1 (centres undefined),96.4%,109%,94.7,98.7,102,91.8%,100%,107%,98.7,85.4%,82.1%,105%,107%,89.2%,95.9%,86.6,104,–
CCCCCCNC(=O)Oc1ccc(/C(=C(\C)c2ccc(Cl)cc2)c2ccc(OCCCN(C)C)cc2)cc1,-13% (active),79%,75.1,76,94.4,67%,87.8%,74.5%,83.2,61.1%,90.6%,72.4%,87.9%,25.2%,36.9%,82.3,59.6,–
COc1cc(/C=N/NC(=O)c2ccc(C)nc2)cc(OC)c1OC,103%,121%,103,96.4,112,107%,119%,88.6%,102,104%,105%,109%,95.6%,103%,110%,106,97.8,–
O=c1ccn(Cc2cn(-c3c4ccccc4nc4ccccc34)nn2)c(=O)[nH]1,38.8%,87.3%,114,109,90.9,80.9%,110%,94.6%,108,38%,100%,99.4%,93%,36.4%,92.4%,90.5,104,–
CC1(C)C2CC1C1(/C=N\Nc3ccccc3)C(C2)C(C#N)(C#N)C1(C#N)C#N (centres undefined),92.4%,90.1%,103,82.5,97.4,64.8%,84.7%,93.9%,87.8,72.6%,107%,104%,101%,94.8%,83.9%,94.6,81.3,–
CCS(=O)(=O)c1ncnc2nc[nH]c12,97.8%,95.9%,98.1,106,95.2,109%,111%,97.6%,104,89.8%,90.9%,104%,99.8%,89.2%,87.3%,107,108,–
Cc1cc2[nH]c(=O)c3c4ncccc4cn3c2cc1C,-1.41% (active),2.89% (active),–,–,87.4,24.5%,–,101%,34.3,56.5%,105%,11.1%,-26.9% (active),11.6%,-77.1% (active),13.7,25.1,39.6
C=C1C(=O)O[C@H]2[C@H]1CC/C(COC(=O)CCSSCCC(=O)OC/C1=C/CC[C@@]3(C)O[C@H]3[C@H]3OC(=O)C(=C)[C@@H]3CC1)=C\CC[C@@]1(C)O[C@@H]21,-14.1% (active),-23.5% (active),17.7,29.9,89.9,-49.6% (active),-35.8% (active),7.57% (active),50.5,-8.54% (active),-78.5% (active),10.8%,-77.7% (active),-49.4% (active),-90.2% (active),67,51.6,–
O=C1CN(CCN2CC(=O)N(Cc3ccccc3)C(=O)C2)CC(=O)N1Cc1ccccc1,108%,99.5%,109,106,113,109%,109%,96.7%,103,99%,104%,106%,96.8%,94.7%,98.6%,121,103,–
Cc1ccc(S(=O)(=O)Oc2ccc(NC(=O)c3ccc(Cl)cc3)cc2)cc1,93.6%,97.6%,107,96.5,98.5,97.8%,103%,107%,99.4,98.1%,90.8%,105%,103%,91.8%,81%,104,103,–
Cc1ccc(C(C)C)cc1C(=O)C[n+]1ccccc1,86.1%,114%,91.1,101,97.7,98.6%,101%,100%,107,88.7%,95.8%,101%,106%,87.1%,79%,107,101,–
Cc1ccc(C(=O)NN2C(=O)CSC2c2ccc(Cl)cc2)cn1 (centres undefined),80.8%,113%,92.3,101,97.1,54.8%,111%,130%,93.2,84%,192%,91.1%,97%,105%,96%,96.5,97.9,–
